# Screens deposited in PubChem BioAssay by National Center for Advancing Translational Sciences (NCATS).
# Pf growth 48h: Primary qHTS for delayed death inhibitors of the malarial parasite plastid, 48 hour incubation; actives 5.9% (n = 310,000); Potency, µM (series often up to 28.7 µM), without a hit: at the highest dose activity change, negative = inhibition, hits mostly inhibitors; P. falciparum luciferase growth in erythrocytes, 48 h; AID 504832, 2011; further: potency means the concentration at half of the fitted maximal effect; on the % scale 0 is the no-effect control and ±100 the full control effect
#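 First compound was added to culture medium, then infected red cells at 0.1% parasitemia and 2% hematocrit (final). After incubation at 37 C under 5% CO2, luciferase detection reagent was dispensed and light output recorded.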
# Shiga inhibitor: A qHTS for Small Molecule Inhibitors of Shiga Toxin; Vero cells, Shiga toxin protein synthesis inhibition reporter; inhibition, % at 38.7 µM; actives 9.2% (n = 290,000); AID 2315, 2010; in the data active means inhibition mostly above about 28%, no sharp cut-off; inactive means mostly below about 43%; further: 0% is about no effect
# CHX counter: Cycloheximide Counterscreen for Small Molecule Inhibitors of Shiga Toxin. cell reporter, cycloheximide protein synthesis inhibition counterscreen. max response, %. actives 12% (n = 300,000). AID 2314, 2010; in the data active means max response mostly above about 13%, no sharp cut-off; inactive means mostly below about 14%; further: read at 38.3 µM for the half of the compounds with a filed dose; 0% is about no effect
# Pf growth 96h: Primary qHTS for delayed death inhibitors of the malarial parasite plastid, 96 hour incubation | AID 504834, 2011 | actives 6.9% (n = 320,000) | P. falciparum luciferase reporter growth, 96 h | Potency, µM (top dose mostly 28.7 µM), inactives show top-dose activity change, negative = inhibition, hits mostly inhibitors; further: potency means the concentration at half of the fitted maximal effect; on the % scale 0 is the no-effect control and ±100 the full control effect
#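 Two parasite generations (96 h, 37 C, 5% CO2) of compound exposure in infected erythrocytes (0.05% parasitemia, 2% hematocrit). Luciferase-reporter P. falciparum; decreased luminescence indicates inhibited growth, aimed at apicoplast-acting delayed death.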
# FBPA Giardia inh: qHTS Assay for Inhibitors of Fructose-1,6-bisphosphate Aldolase from Giardia Lamblia. A8B2U2. purified Giardia FBPA. Potency, µM (titrated, usually from 59.6 µM), for the others: at the top dose activity, negative = inhibition, actives largely listed as inhibitors. actives 0.71% (n = 290,000). AID 2451, 2010; further: potency means the concentration at half of the fitted maximal effect; on the % scale 0 is the no-effect control and ±100 the full control effect; nearly all actives have a fitted effect of over 55% in size
# Target sequence (A8B2U2 whole entry, looked up): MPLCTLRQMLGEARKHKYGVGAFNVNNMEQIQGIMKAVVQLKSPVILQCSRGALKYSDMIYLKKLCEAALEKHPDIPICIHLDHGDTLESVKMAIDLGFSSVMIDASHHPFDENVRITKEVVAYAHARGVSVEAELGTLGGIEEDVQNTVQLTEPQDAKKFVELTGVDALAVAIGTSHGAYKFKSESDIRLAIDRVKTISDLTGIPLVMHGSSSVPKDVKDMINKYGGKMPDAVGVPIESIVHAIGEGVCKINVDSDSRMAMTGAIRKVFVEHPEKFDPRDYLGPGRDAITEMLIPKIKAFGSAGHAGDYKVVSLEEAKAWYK
#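 40 nM FBPA preincubated 10 min at RT with compound (up to 57.5 uM final), then substrate plus GAPDH/TPI/NAD/arsenate coupling and diaphorase/resazurin added. Fluorescence read after 20 min at RT, 525/598 nm.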
# NS1 inh: qHTS Assay for Inhibitors of Influenza NS1 Protein Function. Potency, µM (titrated, usually from 46.1 µM), without a hit: at the highest dose activity, positive = more growth. actives 0.4% (n = 270,000). AID 2326, 2010; calls by dose curve; further: potency means the concentration at half of the fitted maximal effect; actives are rising curves; nearly all actives have a fitted effect of over 50% in size
#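 Recovery from NS1-induced slow growth read by OD600 in budding yeast switched to galactose assay medium (pH 6.0, -URA) at 1:100 dilution. Compound 23 nl per well; the matching strain lacking NS1 serves as control.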
# An asterisk follows results filed as active; ? = inconclusive; / = no result shown; + = active, no number; [ ] = remark or other dose. A selection: hits, their analogues and other compounds. The true share with any hit is near 21%. Unless noted, the call rests on the fitted dose curve; in most records, active means well fitted curve in the direction sought with a large enough effect; inconclusive means small, poorly fitted or top-dose-only effect, or another doubt; inactive means no such curve, though single readings can be large; an effect the other way counts as inactive or inconclusive.
SMILES,Pf growth 48h,Shiga inhibitor,CHX counter,Pf growth 96h,FBPA Giardia inh,NS1 inh
CCCN(CCC)C(=O)CC(c1ccccc1)c1cc(Br)ccc1O (centres undefined),13µM*,4,-1,/,-7%,-75%
Cc1cccc(N(CC(=O)N2CCc3ccccc3C2)S(C)(=O)=O)c1C,-9%,/,-5,59%,-8%,2%
N/C(CS(=O)(=O)c1ccccc1)=N\OC(=O)c1ccc(F)cc1,43%,109*,28*,5%,/,6%
O=C(/C=C/c1ccccc1)N/C(=C/c1ccccc1)C(=O)NCCCO,5%,-5,-4,-11%,3%,-7%
Fc1ccc(CSc2ccc3nnc(-c4ccccn4)n3n2)cc1,3.7µM*,-6,-3,3.3µM*,7%,/
COc1ccc(C2(c3ccc(OC)cc3)NC(=O)N(Cn3nnc4ccccc4c3=O)C2=O)cc1,12µM*,-9,-4,?,1%,-7%
NS(=O)(=O)c1ccc(NC(=S)NCCc2ccccc2)cc1,14%,10,3,111%,?,-6%
CCOc1ccc(S(=O)(=O)N2CCC(C(=O)NCCc3ccccc3)CC2)cc1,-9%,-2,-3,23%,-8%,17%
Cc1ccc(NC(=O)CSc2ncnc3ccccc23)cc1S(=O)(=O)N1CCOCC1,12µM*,-8,-3,?,3%,2%
CC(=O)OCC(NC(=O)C(C)NC(=O)OC(C)(C)C)C1OC(n2cc(C)c(=O)[nH]c2=O)C(OC(C)=O)C1OC(C)=O (centres undefined),/,-9,8,/,2%,/
CS(=O)(=O)N1CCC2(CCCN(C(c3ccccc3)c3ccccc3)C2)CC1,/,/,/,/,7%,/
COC(=O)CN(c1ccccc1)S(=O)(=O)c1ccccc1,/,19,1,22%,9%,3%
CCNc1ncc2nc(-c3cccs3)c(=O)n(CCc3ccccc3)c2n1,/,/,/,/,-8%,/
O=C(c1ccc(Cl)cc1)c1ccc(Oc2cc(NN3CCCCC3)c([N+](=O)[O-])cc2[N+](=O)[O-])cc1,-8%,-2,-3,-7%,-4%,-41%
Cc1ccn2cc(-c3cccc(NC(=O)c4cccs4)c3)nc2c1,75%,36,22*,?,-10%,/
COc1ccc(Br)cc1/C=N/NC(=O)c1nc(-c2ccccc2)n2c1CCCCC2,/,-1,-2,7.4µM*,-2%,5%
O=C(NCc1ccccn1)c1ccccc1Cl,13%,34,20,/,-16%,4%
COCc1cc(C)n(CC(=O)Nc2ccc(N3CCOCC3)cc2)c(=O)c1C#N,32%,/,/,?,/,/
CCC(=O)N1CCc2cc(Br)cc(S(=O)(=O)C3(C(=O)OC)CC3)c21,4.1µM*,-8,-3,?,2%,-42%
COC(=O)CSc1nnc(CCc2ccccc2)n1C,-8%,-8,4,?,-2%,-4%
Cc1ccc(SCCC(=O)Nc2ccccc2Br)cc1,14%,56*,16*,1%,11%,-6%
Cc1nc(NCC2CCCO2)c2nnn(Cc3ccccc3)c2n1 (centres undefined),0%,-7,13,-3%,0%,?
O=C(N/N=C/c1cc(Br)c(O)c(Br)c1O)c1cccnc1,10µM*,2,1,-14%,?,8%
Cn1cc(C(=O)[C@@H]2CCc3[nH]cnc3C2)c2ccccc21,-7%,/,/,-17%,/,/
CC(=O)c1ccsc1B(O)O,/,/,/,/,9%,/
Cc1ccc(CNC(=O)CN(C(=O)C2(C)CC(=O)N=C3C=CC=CN32)c2ccc(F)cc2)cc1 (centres undefined),17%,11,9,10%,-2%,19%
CCN1C(=O)[C@H]2[C@@H](c3ccc(-c4ccc(F)cc4)c(OC)c3)N[C@@](CC(C)C)(C(=O)OC)[C@H]2C1=O,2.3µM*,/,/,2.6µM*,/,/
COc1cc(C(=O)ON=C2C=C(C)C(=O)C(C)=C2)cc(OC)c1OC,-24%,-26,8,30%,?,-10%
CC(C)OCCCNC(=S)Nc1ccc(S(N)(=O)=O)cc1,-8%,-3,3,-7%,14µM*,15%
